These results are taken from PubChem BioAssay AID687016 (The Scripps Research Institute Molecular Screening Center, 2013).

Molecules are shown by their SMILES. “And” between values parts separate entries of the source, which are not always exact repeats. Identical values can stand only once. About 2,800 (0.76%) of roughly 370,000 compounds were called active. This is one part of a sample in which actives are shown more often than they occur. No stated cut-off is given here; in the data, active means inhibition above about 21%; inactive means the rest. More than one record can exist for a structure, and the calls need not agree.

For this assay, the target named is E3 ubiquitin-protein ligase UHRF1 (Homo sapiens) (UniProt Q96T88). Description: blockers of UHRF1 binding to methyl-oligo – biochemical, TR-FRET, human UHRF1, single concentration, counter-screen for MBD2 inhibitor project, primary screen (AID 687016).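 Further: UHRF1 SRA domain binding a hemimethylated CpG hairpin DNA probe; 0% = median of test compound wells and 100% = reference inhibitor.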 The note with it: UHRF1 binding to methylated oligo, at 4.4 µM, stronger effect = higher value. A general note: In TR-FRET formats the signal depends on donor and acceptor labels being close together.
Sequence of E3 ubiquitin-protein ligase UHRF1 (Homo sapiens) (Q96T88 whole entry, looked up, the tested form may be a part): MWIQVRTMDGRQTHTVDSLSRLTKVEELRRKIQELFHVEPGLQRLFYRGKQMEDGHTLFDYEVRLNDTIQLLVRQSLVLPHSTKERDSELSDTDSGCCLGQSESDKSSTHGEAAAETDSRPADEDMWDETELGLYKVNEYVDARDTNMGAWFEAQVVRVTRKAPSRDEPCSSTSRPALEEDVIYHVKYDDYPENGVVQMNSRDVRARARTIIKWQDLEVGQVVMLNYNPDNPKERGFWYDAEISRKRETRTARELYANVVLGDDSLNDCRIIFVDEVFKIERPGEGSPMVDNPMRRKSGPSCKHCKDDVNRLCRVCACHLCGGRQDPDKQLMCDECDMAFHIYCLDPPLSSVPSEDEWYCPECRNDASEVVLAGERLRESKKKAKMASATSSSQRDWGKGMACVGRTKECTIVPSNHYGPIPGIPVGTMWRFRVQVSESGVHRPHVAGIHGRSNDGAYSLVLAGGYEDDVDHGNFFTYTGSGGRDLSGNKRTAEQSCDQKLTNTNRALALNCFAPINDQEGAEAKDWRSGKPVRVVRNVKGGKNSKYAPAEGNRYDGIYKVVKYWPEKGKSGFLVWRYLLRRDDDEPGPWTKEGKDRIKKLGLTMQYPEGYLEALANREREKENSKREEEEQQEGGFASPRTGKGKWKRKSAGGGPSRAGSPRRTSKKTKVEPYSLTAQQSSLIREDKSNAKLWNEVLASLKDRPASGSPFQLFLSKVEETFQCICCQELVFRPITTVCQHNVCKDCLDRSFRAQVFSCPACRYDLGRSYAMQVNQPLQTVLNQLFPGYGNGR
`CC(=O)N1CCc2cc(S(=O)(=O)NCCC(=O)N3CCCC3)ccc21`: the inhibition was 2.88% (inactive).

Consider `O=C(Cc1cccs1)NCc1cccc(C(F)(F)F)c1`, for which the inhibition was 2.41% (inactive).

In the case of `COc1ccc(CCNc2nc(C)cc(C)n2)cc1OC`, the inhibition was -1.42% (inactive).

Regarding `CC(CCN1CCC(C(O)(c2ccccc2)c2ccccc2)CC1)Oc1ccc([N+](=O)[O-])cc1Cl` (configuration not stated), the inhibition was -2.34% (inactive).

`O=C(/C=C/[C@H]1O[C@@H](n2cnc3c(NC(=O)c4ccccc4)ncnc32)[C@H](O)[C@@H]1O)NCc1ccccc1`: the inhibition is 23% (active).

Consider `CCCCN1C(=O)C(CC(=O)NCc2cccs2)CC(C(=O)N2CCCCCC2)=C1C` (configuration not stated), for which the inhibition is -0.83% (inactive).

As to `COc1ccc(-n2c(C)cc(C(=O)CSc3nnc(-c4cccs4)o3)c2C)cc1`, the inhibition is 23.6% (active).

As to `O=C(C1CCN(S(=O)(=O)c2ccccc2)CC1)N1CCN(C2CCCCC2)CC1`, the inhibition was -0.54% (inactive).

Consider `FC(F)(F)c1cccc(Cn2ccc3ccc(-c4ccc5ccn(Cc6ccccc6)c5c4)cc32)c1`, for which the inhibition was 0.27% (inactive).

As for `O=C(CCCCCN1C(=O)C2C3C=CC(C3)C2C1=O)Nc1ccccn1` (configuration not stated), the inhibition is -0.7% (inactive).

Take `C=CCn1c(SCC(N)=O)nnc1-c1ccccc1OC`: the inhibition is -0.8% (inactive).

Consider `COc1ccc(CSc2nnc(SCC(=O)Nc3ccccc3C(F)(F)F)s2)cc1`, for which the inhibition was 2.07% (inactive).

For `O=C(NCc1ccco1)C1CCCN(S(=O)(=O)c2ccc(Cl)s2)C1` (configuration not stated), the inhibition is -1.18% (inactive).

For `COC(=O)C1CN(CCc2ccccc2)CCS(=O)(=O)N1Cc1cccc(Cl)c1` (configuration not stated), the inhibition is 1.44% (inactive).

In the case of `O=C(CN1CCCCC1)Nc1ccccc1C(=O)NC1CC1`, the inhibition was 3.15% (inactive).

In the case of `C=CCN(C)CC#Cc1ccccc1`, the inhibition was 1.63% (inactive).

Consider `Cc1cc(C(=O)NNC(=O)c2cccc(S(=O)(=O)N3CCOCC3)c2)c2ccccc2n1`, for which the inhibition is -0.61% (inactive).

With `CC(C)c1ccc(C2C(C#N)=C(N)Oc3c2oc(CO)cc3=O)cc1` (configuration not stated), the inhibition is -3.69% (inactive).

Turning to `C[C@H]1CN([C@@H](C)CO)S(=O)(=O)c2ccc(-c3cccc(F)c3)cc2O[C@@H]1CN(C)C`, the inhibition was 0.38% (inactive).

`Cc1cc(C(=O)Nc2ccc(C)c(S(=O)(=O)N3CCOCC3)c2)c2ccccc2n1`: the inhibition was 6.42% (inactive).

On to `CC(C)CC1C(=O)N(Cc2cn(CC3CCCCC3)nn2)CCS(=O)(=O)N1Cc1ccc(-c2ccc(Cl)cc2)cc1` (configuration not stated), for which the inhibition is -1.68% (inactive).

As for `Cc1cccc(NC(=O)C2CCCN(C(=O)Nc3ccc(F)cc3)C2)c1C` (configuration not stated), the inhibition was 10.2% (inactive).

In the case of `Cc1c(NC(=O)c2c([N+](=O)[O-])cnn2C)c(=O)n(-c2ccccc2)n1C`, the inhibition was -1.94% (inactive).

Regarding `Cc1ccnc(-n2sc3ccccc3c2=O)n1`, the inhibition is 21.5% (active).

As to `COCC(=O)N1CCCC(C(=O)c2ccc(C(F)(F)F)cc2)C1` (configuration not stated), the inhibition was 2.82% (inactive).

For the compound `CCCCOc1ccc(C(=O)NCc2ccco2)cc1`, the inhibition was 25% (active).

Consider `Cc1ccc(NC(=O)Cc2cccc(F)c2)c(S(=O)(=O)N2CCOCC2)c1`, for which the inhibition was 0.9% (inactive).

As to `O=C(c1ccc(C(F)(F)F)cc1)N1CCC(=O)N([C@H](COCc2ccccc2)Cc2ccccc2)CC1`, the inhibition was -0.62% (inactive).

On to `CCCCCN1CCCCC(NC(=O)C(C)CCC)C1=O` (configuration not stated), for which the inhibition was -0.32% (inactive).

Regarding `CNS(=O)(=O)c1cccc(C(=O)NC2CCCc3ccccc32)c1` (configuration not stated), the inhibition is -0.54% (inactive).

In the case of `COC(=O)C1CN(Cc2cn(Cc3ccc(F)cc3)nn2)CCS(=O)(=O)N1Cc1ccc(Cl)cc1` (configuration not stated), the inhibition was 2.82% (inactive).

In the case of `Cc1ccccc1NC(=O)CN1C(=O)N/C(=C\c2cccn2-c2cccc(C(=O)O)c2)C1=O`, the inhibition is 74.8% (active).

Consider `CCOc1cc(N2CCOCC2)c(OCC)cc1NC(=O)C1=NN(c2cccc(C)c2)C(=O)CC1`, for which the inhibition is 0.92% (inactive).

For `CCOC(=O)[C@@]12CCC3=C1N(CCC3)C(=O)[C@H](CC(=O)N1CCN(C(=O)c3ccco3)CC1)C2`, the inhibition is -1.01% (inactive).

In the case of `Cc1noc(C)c1NC(=O)Nc1cccc2c1O[C@H](CN(C)C(=O)Nc1ccccc1)[C@@H](C)CN([C@H](C)CO)C2=O`, the inhibition was -2.78% (inactive).

For `CC(=O)C1(C(=O)Nc2nccs2)CC(c2ccccc2C(F)(F)F)=NO1` (configuration not stated), the inhibition is -0.55% (inactive).

With `COc1cc(C(=S)N2CCOCC2)cc(OC)c1OC(=O)c1ccc([N+](=O)[O-])cc1[N+](=O)[O-]`, the inhibition is 3.69% (inactive).

On to `COc1ccccc1Cc1c(-c2ccc(Cl)cc2)nc2ccc(Cl)cn12`, for which the inhibition was -0.13% (inactive).

Take `COc1ccc(-c2nnc(SCC(=O)c3ccc4c(c3)OCCO4)o2)cc1`: the inhibition is -0.81% (inactive).

On to `O=C(CSc1nnc(-c2cccc(Cl)c2)n1Cc1ccco1)Nc1ccc(OCc2ccccc2)cc1`, for which the inhibition was -1.67% (inactive).

On to `COC(=O)[C@]12C[C@H](CC(=O)NCc3ccccc3)C(=O)N(CCc3ccc(OC)c(OC)c3)C1=C[C@H](C(C)(C)C)O[C@@H]2C`, for which the inhibition is -1.24% (inactive).

On to `O=C(Nc1ccccc1)C1CCN(C(=O)c2ccc(Br)cc2)CC1`, for which the inhibition was -0.01% (inactive).

As for `COC(=O)c1ccc2nc(-c3ccc(C)cc3)c(Cc3ccc(OC)cc3C)n2c1`, the inhibition was 21.6% (active).

As for `Cn1c(=O)c2c(ncn2CC(=O)N2CCN(c3ccccc3)CC2)n(C)c1=O`, the inhibition is -2.46% (inactive).

`COc1ccc(CCNC(=O)CN(c2ccccc2)S(=O)(=O)c2ccccc2)cc1`: the inhibition was 1.05% (inactive).

Take `COc1ccc(-n2c(SCC(=O)NC3CCCC3)nnc2-c2ccncc2)cc1`: the inhibition was 0.14% (inactive).

For `COc1ccc2c(C(C)c3ccc(N)cc3)cn(C)c2c1` (configuration not stated), the inhibition was 3.85% (inactive).

With `Nn1c(SCC(=O)Nc2ccc(S(N)(=O)=O)cc2)nnc1-c1n[nH]c2c1CCC2`, the inhibition was 0.51% (inactive).

Regarding `O=C(c1c[nH]c2ccccc12)N1CCC(Oc2cccnc2)CC1`, the inhibition was -3.48% (inactive).

For `CC1(C)Cc2c(C#N)c(SCc3nc4ccccc4[nH]3)nc(N3CCOCC3)c2CO1`, the inhibition was 25.8% (active).

As to `CC(NCc1ccco1)C(=O)N1CCCCC1` (configuration not stated), the inhibition is 0.03% (inactive).

Take `O=C(COc1ccccc1)Nc1ccc(N2CCN(C(=O)c3cccs3)CC2)cc1`: the inhibition is 44.9% (active).

Consider `CCOC(=O)C1=C(C)NC2=C(C(=O)CC(C)(C)C2)C1c1ccc2c(c1)OCO2` (configuration not stated), for which the inhibition is 3.68% (inactive).

In the case of `Cc1ccc(C(=O)O)cc1-c1ccc(/C=C2\SC(=O)N(CC(=O)Nc3ccc4c(c3)OCO4)C2=O)o1`, the inhibition is 12.9% (inactive).

For `COC(=O)c1ccccc1-n1cc(COC(=O)NCCc2ccccc2)nn1`, the inhibition was 0.82% (inactive).

On to `O=C(Cn1c[n+](CC(=O)c2ccc([N+](=O)[O-])cc2)cn1)c1ccc([N+](=O)[O-])cc1`, for which the inhibition was 50.5% (active) and -2.04% (inactive).

On to `O=C(NCC(c1cccs1)N1CCOCC1)c1cc(Cl)ccc1[N+](=O)[O-]` (configuration not stated), for which the inhibition was 29.1% (active).

In the case of `COc1ccccc1C(=O)CSc1nnc(-c2ccccn2)n1-c1ccccc1`, the inhibition is 0.85% (inactive).

As to `CCN1CCN(C(=O)N[C@@H](C(=O)N[C@@H]2C(=O)N3C(C(=O)O)=C(CSc4nnnn4C)CS[C@H]23)c2ccc(O)cc2)C(=O)C1=O`, the inhibition was -2.2% (inactive).

For `CCN(CC(=O)Nc1ccc(NC(C)=O)cc1)C(=O)C1CC(=O)N(c2ccc3c(c2)OCCO3)C1` (configuration not stated), the inhibition is 1.89% (inactive).

For the compound `CCCCN(C)Cc1c(C)[nH]c2ccc(Cl)cc2c1=O`, the inhibition was 27% (active).

In the case of `O=C(Nc1cccc(F)c1)c1cc(-c2ccco2)nc2ccccc12`, the inhibition was 23% (active).

Consider `COc1ccc(N2C(=O)C(CC(=O)Nc3ccc(F)cc3)N(CCc3cccs3)C2=O)cc1` (configuration not stated), for which the inhibition is 1.34% (inactive).

With `CC(C)(C)N(Cc1ccccc1)C(=O)c1ccncc1`, the inhibition was 1.02% (inactive).

As for `C[C@H]1Cn2cnc(C(=O)N[C@H](C)c3ccccc3)c2C(=O)N1`, the inhibition is 11.2% (inactive).

For `CCCCNC(=O)C[C@H]1C(=O)N(Cc2ccc(OC)cc2)C2=CCCC[C@@]21C(=O)OCC`, the inhibition was 5.53% (inactive).

`Cc1ccc(CN2CC(C(=O)N3CCN(S(=O)(=O)c4ccccc4)CC3)CC2=O)cc1` (configuration not stated): the inhibition was 9.15% (inactive).

For `O=C(OCC(=O)N1CCN(c2ccccc2)CC1)c1ccc([N+](=O)[O-])s1`, the inhibition was -3.28% (inactive).

Turning to `CC(=O)c1cccc(-c2cnc3c(NC=O)cc(-c4ccc(N(C)C)cc4)cn23)c1`, the inhibition was 31.6% (active).

`CC(=O)O[C@@]1(C(C)=O)CCC2[C@H]3C=C(C)C4=CC(=O)CC[C@@]4(C)C3CC[C@]21C` (some centres not stated): the inhibition was 2.53% (inactive).

For the compound `COc1ccc(S(=O)(=O)N2CCc3ccccc32)cc1C(=O)Nc1cc(S(C)(=O)=O)ccc1Cl`, the inhibition is 21.6% (active).

On to `Cc1ccc(-n2c(SCC(=O)Nc3ccc(S(=O)(=O)Nc4nccs4)cc3)nnc2-c2ccncc2)cc1`, for which the inhibition was -0.73% (inactive).

Consider `Cc1c[nH]c2cccc(-c3ccc(Cl)cc3)c12`, for which the inhibition was -1.82% (inactive).

For `CCCNC(=O)Nc1ccc2c(c1)C(=O)N(C)[C@H]1CC[C@H](CC(=O)NCC3CCCCC3)O[C@@H]1CO2`, the inhibition was 10.6% (inactive).

As for `C[C@@H]1CN([C@H](C)CO)S(=O)(=O)c2ccc(C#CC3CCCCC3)cc2O[C@H]1CN(C)C(=O)Cc1ccncc1`, the inhibition is 23.8% (active).

`Cc1cc(C)c2nc(-c3ccco3)cc(C(=O)O)c2c1`: the inhibition was 73.6% (active).

For the compound `Cc1ccc(-n2c(SCC(=O)Nc3cccc4ccccc34)nnc2-c2ccccn2)cc1`, the inhibition was 0.12% (inactive).

In the case of `O=C(OC12CCCN(C1)/C(=C/c1cccnc1)C2)C1CCCC1` (configuration not stated), the inhibition was -1.46% (inactive).

Turning to `COc1cccc(C2=CC(=O)C[C@H](c3ccc(F)cc3)C2)c1OC`, the inhibition was -0.67% (inactive).

In the case of `COC(=O)[C@]12C[C@H](CC(=O)NCC34CC5CC(CC(C5)C3)C4)C(=O)N(Cc3ccc(Cl)cc3Cl)C1=C[C@H](COCc1ccccc1)O[C@@H]2C`, the inhibition is -0.14% (inactive).

In the case of `COc1cc(/C=C/C(=O)n2cnc3ccccc32)cc(OC)c1OC`, the inhibition was 1.6% (inactive).

As for `O=C(NCCCc1ccccc1)[C@H](Cc1ccccc1)NC1(C(=O)NCCc2c[nH]c3ccccc23)CCC1`, the inhibition is 0.93% (inactive).

Broadly, the inhibition is the change of the read-out against control, counted positive when it falls.
